Compound activity (PubChem)
Hits are enriched below; roughly 1.6% of the tested compounds scored in any of these assays.
PKA-R1A activ = PKA-R1A complex activation. AID 504707. PKA-R1A dissociation, Cy5-IP20 fluorescence polarization; scaled: DMSO 0%, 113 µM cGMP 100%. 0.083% of 340,000 active. activation, % at 11.4 µM;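 active = percent activation above the mean of all tested compounds plus 3 SD, cut at about 19% in these data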;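 note: higher means more PKAc released from R1A so a rise in polarization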
ATG4B inh = blocks human ATG4B protease cleavage of LC3 substrate; inhibition, % at 8.33 µM; 0.51% of 340,000 active; Q9Y4P1; AID 504462; ATG4B cleavage of LC3-PLA2, NBD-HPC fluorescence, 1 h; in the data active = inhibition above about 40%
NRP1-CendR mod = alters CendR peptide binding to human NRP-1; O14786; FAM-RPARPAR peptide binding to NRP-1, fluorescence polarization; inhibition, % at 25 µM; 0.85% of 360,000 active; AID 602438;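 active = inhibition or corrected inhibition above about 18%, plus a signal ratio from 0.5 to 1.5, limit read from the data, passing the limit was not always enough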
VLA-4 inh = inhibition in a human VLA-4 binding assay; inhibition, % (about 7 µM as worked out from the volumes in the protocol); 0.2% of 330,000 active; AID 2557; VLA-4 expressing cells, ligand binding flow cytometry; P13612
PKA-R2B act = activators of human PKA-R2B complex. P22694+P31323. PKA-R2B holoenzyme dissociation, Cy5-IP20 fluorescence polarization; R2B truncated from residue 108, S112A mutant; 0% DMSO only, 100% 113 µM cGMP. activation, % at 11.4 µM. 0.079% of 340,000 active. AID 504700;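 active = activation above a cutoff set at the mean over all compounds plus 3 SD, cut at about 18% in these data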;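 note: higher means more holoenzyme dissociation and a rise in polarization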
Target sequence (P31323 whole entry, looked up, other chains not shown, the tested form may be a part): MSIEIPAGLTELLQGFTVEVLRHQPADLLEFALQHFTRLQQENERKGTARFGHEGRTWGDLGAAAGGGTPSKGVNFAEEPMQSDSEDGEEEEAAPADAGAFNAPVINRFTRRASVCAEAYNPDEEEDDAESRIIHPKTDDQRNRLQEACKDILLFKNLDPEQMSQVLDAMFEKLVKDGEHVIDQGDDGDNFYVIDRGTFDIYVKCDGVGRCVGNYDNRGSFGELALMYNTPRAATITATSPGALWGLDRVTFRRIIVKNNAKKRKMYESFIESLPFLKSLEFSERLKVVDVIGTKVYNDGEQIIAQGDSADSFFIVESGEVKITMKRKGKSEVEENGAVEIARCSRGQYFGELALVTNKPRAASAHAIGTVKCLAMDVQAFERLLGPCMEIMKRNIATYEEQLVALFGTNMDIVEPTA
ATG4B conf = ATG4B (human) inhibition, single-dose confirmed. shares compounds with ATG4B inh. ATG4B protease fluorescent substrate cleavage assay. inhibition, % at 8.33 µM. 92% of 320 active; in the data active = inhibition above about 39%
PLA2 ctr = counter-screen for ATG4B inhibitors: human phospholipase A2 | shares compounds with ATG4B inh | purified PLA2, NBD-C6-HPC fluorescence, 45 min | inhibition, % at 8.33 µM | 66% of 1,600 active
Target sequence (P04054 whole entry, looked up): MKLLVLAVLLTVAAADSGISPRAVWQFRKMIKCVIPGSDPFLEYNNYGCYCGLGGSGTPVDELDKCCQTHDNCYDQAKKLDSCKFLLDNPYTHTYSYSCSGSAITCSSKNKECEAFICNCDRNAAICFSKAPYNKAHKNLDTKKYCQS
* marks the source's active call; other numbers are inactive results; · = no result given; ! = repeats disagree. Cut-off read from the data, not from the text of the source, unless noted: active = inhibition above about 50%; inactive = the rest.

SMILES | PKA-R1A activ | ATG4B inh | NRP1-CendR mod | VLA-4 inh | PKA-R2B act | PLA2 ctr | others
O=C(CN1C(=O)/C(=C/c2ccco2)SC1=S)Nc1ccc(O)c(C(=O)O)c1 | 3.7 | 30.7 | -107.2 | 30.5 | 4.1 | ·
CC(=O)Nc1ccc(NC(=O)CSc2nnnn2-c2ccc(F)cc2)cc1 | -1.4 | 1.6 | 14.3 | 0.5 | -5.5 | ·
CC1=NN(c2ccccc2)C(=O)/C1=C/c1c(O)n(-c2ccc(F)c(Cl)c2)[nH]c1=O | · | 55.0* | · | -1.6 | · | 64.3*
CC(=O)c1c(C)[nH]c(C(=O)OCC(=O)c2ccc(Br)cc2)c1C | 1.3 | · | -11.4 | · | 0.5 | ·
CCNc1nc(CSc2ccccc2)nc2sc(C)c(C)c12 | -4.0 | 44.8* | -3.1 | -3.1 | 1.3 | 46.6 | ATG4B conf=60.6*
O=C(O)c1cc(N/N=C2/CC(c3ccccc3)Oc3ccccc32)ccc1Cl (stereo not drawn) | 2.8 | 48.9* | -41.4 | -13.0 | -4.8 | 40.4 | ATG4B conf=59.2*
CN(C(=O)COC(=O)c1cnc(Cl)c(Cl)c1)C1CCS(=O)(=O)C1 (stereo not drawn) | 3.0 | -4.9 | -3.7 | 6.6 | -5.4 | ·
O=C(Nc1cccc(Cl)c1N1CCCC1)c1ccc(Br)o1 | -15.9 | 56.1* | -7.1 | -1.5 | -12.2 | 56.0*
Cc1cc(/C=C(\C#N)C(=O)Nc2ccccc2)c(C)n1-c1ccc2c(c1)OCO2 | 14.1 | 33.3 | -10.0 | 3.8 | 8.5 | ·
CCN(CC)S(=O)(=O)c1ccc(N2CCOCC2)c(NC(=O)COc2ccccc2C)c1 | -0.9 | 62.0* | 14.3 | 9.6 | -6.9 | 75.9*
Cc1cc(Cl)ccc1OCCCC(=O)NNC(=O)c1ccccc1O | -0.2 | 1.2 | 1.9 | -5.3 | 0.5 | ·
CCCc1ccc(C(C)NC(=S)NCc2ccc(F)cc2)cc1 (stereo not drawn) | 2.9 | 59.0* | -2.3 | -1.3 | -8.0 | 70.2*
Cc1ccc(NS(=O)(=O)c2ccc3c(c2)CC(=O)N3)c(C)c1 | 0.7 | -7.4 | -2.9 | 2.5 | 14.7 | ·
O=C(O)c1ccc(-c2ccc(/C=C3\NC(=O)N(Cc4ccc(Cl)cc4)C3=O)o2)cc1Cl | 1.5 | 48.9* | -54.8 | · | 4.1 | 37.2 | ATG4B conf=60.1*
Cc1ccc(-n2c(C)cc(C(=O)CN3CCOCC3)c2C)cc1 | -3.8 | 4.4 | -6.1 | 14.4 | -4.1 | ·
N#CC1=C(S)N(c2ccccc2)C(c2ccc(-c3ccccc3Cl)o2)NC1=O (stereo not drawn) | 5.4 | 65.6* | -22.2 | -14.8 | 3.0 | 73.6*
CN(CC(=O)Nc1cccc(F)c1)C(=O)c1cccc(S(=O)(=O)N2CCN(c3ccc(F)cc3)CC2)c1 | -2.8 | -2.5 | 11.3 | · | -12.2 | ·
COc1ccccc1C=C1SC(=S)NC1=O | 4.0 | 1.0 | -34.8 | · | 3.0 | ·
CCOC(=O)Cn1nnnc1CN(Cc1cccs1)Cc1cc2cc(C)ccc2[nH]c1=O | -6.5 | -10.8 | -7.0 | -2.6 | -3.9 | ·
N#C/C(=C\c1coc2ccc(O)cc2c1=O)C(=O)Nc1nc2ccccc2s1 | -3.7 | 54.5* | 132.5 | -248.8 | -3.9 | 37.7
O=Cc1ccc(OCc2cccc(C(F)(F)F)c2)cc1O | -6.6 | 56.6* | -4.9 | -3.6 | 3.7 | 77.3*
O=C(C(=O)N1CCC(Cc2ccccc2)CC1)c1ccccc1 | · | · | 6.7 | · | · | ·
CC(CO)Nc1nc(SCc2ccccc2)nc2sc3c(c12)CCC3 (stereo not drawn) | -3.0 | 83.3* | -2.8 | 1.9 | -20.2 | 91.3*
CN1C(=O)CSc2ccc(NC(=O)NCc3ccc(F)cc3)cc21 | -6.5 | 64.2* | -2.5 | -3.1 | -3.7 | 79.4*
Cc1ccc(S(=O)(=O)NC(=O)Nc2ccc(C)cc2C)cc1 | 5.7 | -13.5 | 12.5 | 12.6 | 7.2 | ·
SMILES | PKA-R1A activ | ATG4B inh | NRP1-CendR mod | VLA-4 inh | PKA-R2B act | PLA2 ctr | others
Cc1ccc(S(=O)(=O)/N=C2/NC(=O)/C(=C\c3cc(Br)cc(Br)c3O)S2)cc1 | -5.7 | 73.3* | 139.9 | -39.5 | -3.1 | 60.0*
Cc1nn(-c2ccccc2)c(N)c1N=Nc1ccccc1 | 5.9 | 72.6* | -2.3 | 12.0 | -2.6 | 81.2*
CS(=O)(=O)Nc1ccc(C2=NN(C(=O)C3CCCCC3)C(c3cccs3)C2)cc1 (stereo not drawn) | -8.1 | 76.7* | -20.8 | -9.1 | -5.0 | 80.8*
Cc1cccc(C)c1OCC(O)Cn1c2ccccc2c2ccccc21 (stereo not drawn) | -2.9 | 52.8* | 7.6 | -7.0 | -6.3 | 61.4*
CSCCC(c1nc2ccccc2[nH]1)n1c(=O)c(-c2ccco2)nc2ccccc21 (stereo not drawn) | · | · | -42.0 | · | · | ·
O=C(/C=C/N1CCOCC1)c1coc2ccccc12 | -10.7 | 43.9* | -11.4 | 5.4 | -2.2 | 24.7
Cc1c(NC(=O)c2ccccc2NC(=O)c2ccccc2)cccc1C(=O)O | -4.4 | 2.9 | -13.5 | 3.5 | 0.5 | ·
Cc1c(Cl)cccc1NC(=S)NCCc1ccc(C(F)(F)F)cc1 | -5.3 | 88.5* | 4.7 | 10.7 | -6.9 | 93.9*
Cc1cccc(C(=O)O/N=C(\N)c2ccc(Cl)cc2)c1 | -7.5 | -1.1 | 9.6 | 10.2 | -4.1 | ·
Cc1ccc(-n2c(SCC(=O)NNC(=S)Nc3ccccc3)nc3ccccc3c2=O)cc1 | 1.4 | 78.4* | 9.3 | -3.7 | -10.4 | 82.0*
O=C(NCc1ccccc1)c1ccc2nc(N3CCOCC3)sc2c1 | -3.9 | -10.5 | -1.2 | 3.4 | -16.1 | ·
Cc1ccnc(NC(c2cccnc2)c2ccc3cccnc3c2O)c1 (stereo not drawn) | -1.7 | -1.6 | -1.8 | 10.6 | -13.2 | ·
N#Cc1c(-c2cccc(Br)c2)cc(-c2ccco2)[nH]c1=O | -4.3 | · | -120.1 | -13.0 | -5.3 | 41.0
CCc1nc(SCC(=O)N2CC(=O)Nc3ccccc32)c2c(C)c(C)sc2n1 | -3.3 | 71.0* | -8.9 | -6.6 | -7.7 | 76.9*
O=C(/C=C/c1cccc([N+](=O)[O-])c1)n1cnc2ccccc21 | · | 14.1 | 1.1 | · | · | ·
CCCCCCCCCCCCN1[C@@H](CC(=O)O)c2cc(C(F)(F)F)ccc2S1(=O)=O | 9.2 | 58.8* | -51.0 | -13.7 | 10.7 | 71.6*
CN1CCCN(C(=O)c2ccc(Cl)s2)CC1 | -11.5 | 3.1 | -15.9 | 1.6 | -8.2 | ·
CC[C@H](CO)NCCN[C@H](CC)CO | -9.5 | 1.1 | -1.0 | -8.4 | -3.8 | ·
CCC(C)c1ccccc1NC(=O)COC(=O)c1ccc2[nH]c3c(c2c1)CCCC3 (stereo not drawn) | -3.1 | 41.7* | 20.1 | 2.9 | 1.2 | 56.9*
Cc1cccc(NC(=O)C2CCCN(S(=O)(=O)c3ccc4[nH]c(=O)ccc4c3)C2)n1 (stereo not drawn) | 1.1 | 4.9 | -7.8 | 5.6 | 2.6 | ·
